Records with an inconclusive call do not appear. Where a call stands in place of a potency, no number is given. Calls of active or inactive are those of the source. Calls follow the shape of the dose curve; as a rule, active = well fitted inhibition curve with a large enough effect; inconclusive = small, poorly fitted or top-dose-only effect; inactive = flat fitted curve, though single readings scatter.
experiment: P-glycoprotein substrates identified in KB-8-5-11 adenocarcinoma cell line, qHTS therapeutic library screen (AID 1346987); details: KB-8-5-11 (P-gp overexpressing) viability, CellTiter-Glo, 72 h; series mostly up to 44.5 µM; also: nearly all actives have a fitted effect of over 65% in size
Outline: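 Luminescence from CellTiter-Glo, read 5 min after addition, quantified survival of KB-8-5-11 (P-gp-overexpressing) cells exposed to compounds for 72 h. AC50 was derived from concentration-response curves.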

Structure (SMILES)	activity change, negative = cytotoxicity	Potency	outcome
C[C@@H]1O[C@@H](O[C@H]2[C@H](O)[C@@H](O[C@@H]3O[C@H](CO)[C@H](O)[C@H](O)[C@H]3O)[C@H](O[C@H]3CC[C@@]4(C)C(CC[C@]5(C)C4CC=C4[C@@H]6CC(C)(C)CC[C@]6(C(=O)O[C@@H]6O[C@H](CO)[C@@H](O)[C@H](O)[C@H]6O)CC[C@]45C)C3(C)C)O[C@@H]2C(=O)O)[C@H](O)[C@H](O)[C@H]1O (stereo not given in full)	2.63% [at 9.29 µM] (inactive)		
CC(=O)OC(C)C(C)(O)C(=O)O[C@@H]1CC[C@]2(C)CC(=O)C(=C(C)C)C[C@H]2[C@]1(C)OC(C)=O (stereo not given in full)		inactive	
CCCCOc1nc(N)c2c(n1)N(Cc1cccc(CN3CCCC3)c1)CC(=O)N2		inactive	
COc1ccc(CCC(=O)O)c(O[C@@H]2O[C@H](CO)[C@@H](O)[C@H](O)[C@H]2O)c1		inactive	
C[C@@H]1O[C@@H](OC(=O)Cc2ccccc2)[C@H](O)[C@H](O)[C@H]1O		inactive	
COc1c2c(c(C)c3c1C(=O)OC3)OC1(C)CC(O)C34OC(OC)(CC(O)C3(C)C1C2)OC4(C)C (stereo not given)		inactive	
CC1=C2C(=O)C=C(CO[C@@H]3O[C@H](CO)[C@@H](O)[C@H](O)[C@H]3O)[C@@H]2[C@H]2OC(=O)[C@H](C)[C@@H]2[C@@H](O)C1		inactive	
COC1CC(O[C@H]2CC[C@@]3(C)C(=CC[C@]4(O)C3[C@H](O)[C@@H](O)[C@]3(C)[C@@H]([C@H](C)O)CC[C@@]34O)C2)OC(C)C1OC1CC(OC)C(OC2CC(OC)C(OC3OC(C)C(OC4OC(CO)C(O)C(O)C4O)C(OC)C3O)C(C)O2)C(C)O1 (stereo not given in full)	0.732% [at 9.29 µM] (inactive)		
C/C=C(\C)C(=O)OC1C2(O)CC3=C4CC(=O)OC(c5ccoc5)C4(C)CCC3C(C)(C2=O)C(C(OC(C)=O)C(=O)OC)C1(C)C (stereo not given)		inactive	
CC(=O)/C=C/[C@H]1[C@](C)(O)[C@@H](O)[C@H](O)C2C(C)(C)CCC[C@@]21C (stereo not given in full)		inactive	
COc1cc(C2OCC3(O)C(c4ccc(O[C@@H]5O[C@H](CO)[C@@H](O)[C@H](O)[C@H]5O)c(OC)c4)OCC23O)ccc1O (stereo not given in full)		inactive	
COc1ccc(/C=C/C(=O)O[C@@H]2[C@@H](O[C@@H]3O[C@H](CO)[C@@H](O)[C@H](O)[C@H]3O)[C@@H](O)[C@H](O[C@H]3C4C=CO[C@@H](O[C@@H]5O[C@H](CO)[C@@H](O)[C@H](O)[C@H]5O)C4[C@@]4(CO)O[C@@H]34)O[C@H]2C)cc1 (stereo not given in full)	2.62% [at 9.29 µM] (inactive)		
C[C@@H]1C(=O)O[C@H](C)[C@H]1C[C@@H](O)[C@](C)(O)[C@H]1CC[C@@]2(O)C3=CC(=O)[C@@H]4C[C@@H](O)[C@@H](O)C[C@]4(C)C3CC[C@]12C (stereo not given in full)		inactive	
Cc1oc2nc3c(c(NC(=O)CN4CCCC4=O)c2c1C)CCCC3		inactive	
CC1=C2C[C@@]3(C)[C@@H](CCC[C@@H]3C)C[C@@]2(O)OC1=O		inactive	
CC(C)(CC(=O)N1CCCC1)NCC(=O)N1C[C@@H](F)C[C@H]1C#N		inactive	
C=CC(C)(O)CC/C=C(\C)C1CC=C(C)C(=O)O1 (stereo not given)		inactive	
COc1c2ccoc2nc2c(OC)c(O[C@@H]3O[C@@H](C)[C@H](O)[C@@H](O[C@@H]4O[C@H](CO)[C@@H](O)[C@H](O)[C@H]4O)[C@H]3OC(C)=O)ccc12		inactive	
COc1cc(/C=C/C(=O)O[C@H]2[C@H](O)[C@@H](CO)O[C@@]2(CO)O[C@H]2O[C@H](CO)[C@@H](O)[C@H](O)[C@H]2O)cc(OC)c1O		inactive	
CCOC(=O)c1ccc(NC2CCCCC2)c(N)c1		inactive	
COc1ccc(C2(O)c3ccccc3NC(=O)C2OC)cc1 (stereo not given)		inactive	
CCOc1nc2c(N)ncnc2n1CC		inactive	
CC(O)CCc1ccc(O[C@@H]2O[C@H](CO)[C@@H](O)[C@H](O)[C@H]2O)cc1 (stereo not given in full)		inactive	
CCOC(=O)C(CCc1ccccc1)NC(C)C(=O)N1Cc2ccccc2CC1C(=O)O (stereo not given)		inactive	
CC(C)=CCC[C@](C)(O[C@@H]1O[C@H](CO[C@@H]2O[C@@H](CO)[C@H](O)[C@H]2O[C@@H]2OC[C@@H](O)[C@H](O)[C@H]2O)[C@@H](O)[C@H](O)[C@H]1O)[C@H]1CC[C@]2(C)[C@@H]1[C@H](O)CC1[C@@]3(C)CC[C@H](O[C@@H]4O[C@H](CO)[C@@H](O)[C@H](O)[C@H]4O[C@@H]4O[C@H](CO)[C@@H](O)[C@H](O)[C@H]4O)C(C)(C)C3CC[C@]12C (stereo not given in full)			inactive [at 9.29 µM]

Reference: PubChem BioAssay (NCATS)
